From the supplement of paper PMC11732987, “Enantioselective OTUD7B fragment discovery through chemoproteomics screening and high-throughput optimisation” (Communications Chemistry, 2025)

Legend:
Assay in all cases: log2 ratio of Biotin-Ahx-Ub-VS probe labelling (fragment/DMSO); higher = less target engagement (more negative = stronger competition), active = hit call of the paper (q ≤ 0.05, log2 ratio ≤ -1)
Conditions in all cases: compound concentration: 200 uM; treatment time: 3 h
[1] = molecular target: USP34 (UniProt Q70CQ2)
Chain of USP34 (Q70CQ2 whole entry, the tested form may be a part): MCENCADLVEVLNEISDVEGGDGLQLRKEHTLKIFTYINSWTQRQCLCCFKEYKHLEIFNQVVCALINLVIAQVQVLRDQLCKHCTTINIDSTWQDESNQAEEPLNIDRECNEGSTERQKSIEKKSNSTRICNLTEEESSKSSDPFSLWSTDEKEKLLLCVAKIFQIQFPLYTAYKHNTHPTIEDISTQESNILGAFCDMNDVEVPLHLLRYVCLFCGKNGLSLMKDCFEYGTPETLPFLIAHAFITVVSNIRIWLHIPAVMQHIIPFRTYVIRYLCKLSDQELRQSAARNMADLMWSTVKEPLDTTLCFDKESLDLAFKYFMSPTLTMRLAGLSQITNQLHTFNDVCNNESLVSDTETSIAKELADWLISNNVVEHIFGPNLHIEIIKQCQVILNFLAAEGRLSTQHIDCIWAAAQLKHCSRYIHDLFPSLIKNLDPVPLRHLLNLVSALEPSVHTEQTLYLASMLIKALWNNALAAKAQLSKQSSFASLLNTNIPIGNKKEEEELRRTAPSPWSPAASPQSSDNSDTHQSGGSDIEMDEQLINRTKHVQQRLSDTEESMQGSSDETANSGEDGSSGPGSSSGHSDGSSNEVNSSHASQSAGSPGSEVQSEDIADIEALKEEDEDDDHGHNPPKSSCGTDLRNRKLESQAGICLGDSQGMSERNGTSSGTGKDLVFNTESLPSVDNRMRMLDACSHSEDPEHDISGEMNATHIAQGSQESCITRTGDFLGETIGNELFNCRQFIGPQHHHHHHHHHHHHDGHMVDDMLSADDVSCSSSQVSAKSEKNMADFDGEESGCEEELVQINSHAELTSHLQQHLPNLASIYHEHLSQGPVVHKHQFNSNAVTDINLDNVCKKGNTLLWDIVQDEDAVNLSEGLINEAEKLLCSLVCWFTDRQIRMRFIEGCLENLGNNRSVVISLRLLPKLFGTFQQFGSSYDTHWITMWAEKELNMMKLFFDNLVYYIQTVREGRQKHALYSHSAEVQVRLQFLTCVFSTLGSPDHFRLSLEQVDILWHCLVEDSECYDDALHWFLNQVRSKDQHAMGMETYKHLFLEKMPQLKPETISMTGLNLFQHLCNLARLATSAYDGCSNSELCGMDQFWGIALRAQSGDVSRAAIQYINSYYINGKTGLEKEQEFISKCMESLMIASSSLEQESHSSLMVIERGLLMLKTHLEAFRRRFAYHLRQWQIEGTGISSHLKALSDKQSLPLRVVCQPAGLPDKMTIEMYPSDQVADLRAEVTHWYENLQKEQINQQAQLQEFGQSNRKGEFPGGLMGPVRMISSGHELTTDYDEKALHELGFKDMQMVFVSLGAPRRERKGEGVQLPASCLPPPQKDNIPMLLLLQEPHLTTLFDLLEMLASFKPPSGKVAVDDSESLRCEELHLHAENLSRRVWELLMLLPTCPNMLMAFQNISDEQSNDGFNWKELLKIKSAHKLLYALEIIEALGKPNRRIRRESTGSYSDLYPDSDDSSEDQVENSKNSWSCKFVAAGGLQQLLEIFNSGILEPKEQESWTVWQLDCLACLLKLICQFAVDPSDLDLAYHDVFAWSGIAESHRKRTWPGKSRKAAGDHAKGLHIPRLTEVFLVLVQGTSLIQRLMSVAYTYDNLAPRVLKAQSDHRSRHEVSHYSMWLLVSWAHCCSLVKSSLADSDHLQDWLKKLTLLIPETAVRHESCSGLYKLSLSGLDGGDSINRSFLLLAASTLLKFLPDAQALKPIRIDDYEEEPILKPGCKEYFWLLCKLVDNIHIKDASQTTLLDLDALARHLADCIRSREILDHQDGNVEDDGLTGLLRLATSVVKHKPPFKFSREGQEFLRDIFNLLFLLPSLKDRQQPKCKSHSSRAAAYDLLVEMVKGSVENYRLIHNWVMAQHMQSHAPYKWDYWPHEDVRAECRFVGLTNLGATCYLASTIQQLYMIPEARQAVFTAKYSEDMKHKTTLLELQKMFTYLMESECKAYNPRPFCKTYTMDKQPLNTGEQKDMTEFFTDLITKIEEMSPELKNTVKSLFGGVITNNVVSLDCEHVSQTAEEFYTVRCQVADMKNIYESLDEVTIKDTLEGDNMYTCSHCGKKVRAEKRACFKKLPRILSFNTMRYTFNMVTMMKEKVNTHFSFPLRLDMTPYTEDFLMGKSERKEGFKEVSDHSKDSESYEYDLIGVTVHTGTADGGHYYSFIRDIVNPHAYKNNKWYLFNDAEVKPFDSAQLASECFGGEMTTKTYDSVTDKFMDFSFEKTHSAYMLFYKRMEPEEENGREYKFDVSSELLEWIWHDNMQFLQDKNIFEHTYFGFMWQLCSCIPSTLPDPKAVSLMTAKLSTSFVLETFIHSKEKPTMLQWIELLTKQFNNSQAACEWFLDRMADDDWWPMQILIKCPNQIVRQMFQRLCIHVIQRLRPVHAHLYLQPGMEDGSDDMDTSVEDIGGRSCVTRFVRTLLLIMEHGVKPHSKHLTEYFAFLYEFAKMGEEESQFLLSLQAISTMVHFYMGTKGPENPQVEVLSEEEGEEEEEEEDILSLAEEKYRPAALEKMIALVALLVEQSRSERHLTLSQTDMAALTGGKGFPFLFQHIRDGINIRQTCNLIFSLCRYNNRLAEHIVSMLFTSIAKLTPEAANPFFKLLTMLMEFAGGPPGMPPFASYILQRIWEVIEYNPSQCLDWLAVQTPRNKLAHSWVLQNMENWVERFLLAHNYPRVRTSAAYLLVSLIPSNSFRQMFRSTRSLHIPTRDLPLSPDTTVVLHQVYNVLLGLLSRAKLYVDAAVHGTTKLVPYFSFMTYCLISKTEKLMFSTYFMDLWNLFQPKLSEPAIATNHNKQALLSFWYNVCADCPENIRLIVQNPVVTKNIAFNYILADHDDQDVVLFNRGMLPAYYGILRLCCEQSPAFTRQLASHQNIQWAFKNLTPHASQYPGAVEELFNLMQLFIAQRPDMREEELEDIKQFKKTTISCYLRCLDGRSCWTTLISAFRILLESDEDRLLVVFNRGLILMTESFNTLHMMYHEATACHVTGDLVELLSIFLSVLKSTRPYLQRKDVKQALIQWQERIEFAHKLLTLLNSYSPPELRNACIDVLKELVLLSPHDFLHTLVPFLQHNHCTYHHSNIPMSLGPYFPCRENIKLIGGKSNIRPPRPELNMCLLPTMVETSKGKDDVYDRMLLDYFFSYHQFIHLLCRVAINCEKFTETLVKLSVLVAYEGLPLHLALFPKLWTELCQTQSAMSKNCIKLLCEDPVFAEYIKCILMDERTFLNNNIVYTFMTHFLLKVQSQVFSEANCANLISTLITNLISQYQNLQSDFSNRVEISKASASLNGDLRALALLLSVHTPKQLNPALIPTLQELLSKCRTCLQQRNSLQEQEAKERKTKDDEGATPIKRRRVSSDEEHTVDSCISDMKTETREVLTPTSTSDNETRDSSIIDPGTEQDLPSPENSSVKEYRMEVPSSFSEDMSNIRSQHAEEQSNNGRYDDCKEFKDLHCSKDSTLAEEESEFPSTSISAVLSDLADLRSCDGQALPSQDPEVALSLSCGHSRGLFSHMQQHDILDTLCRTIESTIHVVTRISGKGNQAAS
Method in brief: (§1)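 Global-median-normalised Spectronaut label-free quantities were compared by unpaired t-test, and values are average log2 ratios of fragment over vehicle. Only proteins with ≥2 unique peptides were used. HEK293T lysate (495 µg per sample) was treated in triplicate with fragment at 200 µM or vehicle for 3 h and then with Biotin-Ahx-Ub-VS at 0.5 µM final for 1 h. Labelled DUBs were then NeutrAvidin-enriched, digested with LysC and trypsin, and run by diaPASEF LC-MS/MS.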

[2] = molecular target: T1, USP36 (UniProt Q9P275)
T1 sequence (whole entry): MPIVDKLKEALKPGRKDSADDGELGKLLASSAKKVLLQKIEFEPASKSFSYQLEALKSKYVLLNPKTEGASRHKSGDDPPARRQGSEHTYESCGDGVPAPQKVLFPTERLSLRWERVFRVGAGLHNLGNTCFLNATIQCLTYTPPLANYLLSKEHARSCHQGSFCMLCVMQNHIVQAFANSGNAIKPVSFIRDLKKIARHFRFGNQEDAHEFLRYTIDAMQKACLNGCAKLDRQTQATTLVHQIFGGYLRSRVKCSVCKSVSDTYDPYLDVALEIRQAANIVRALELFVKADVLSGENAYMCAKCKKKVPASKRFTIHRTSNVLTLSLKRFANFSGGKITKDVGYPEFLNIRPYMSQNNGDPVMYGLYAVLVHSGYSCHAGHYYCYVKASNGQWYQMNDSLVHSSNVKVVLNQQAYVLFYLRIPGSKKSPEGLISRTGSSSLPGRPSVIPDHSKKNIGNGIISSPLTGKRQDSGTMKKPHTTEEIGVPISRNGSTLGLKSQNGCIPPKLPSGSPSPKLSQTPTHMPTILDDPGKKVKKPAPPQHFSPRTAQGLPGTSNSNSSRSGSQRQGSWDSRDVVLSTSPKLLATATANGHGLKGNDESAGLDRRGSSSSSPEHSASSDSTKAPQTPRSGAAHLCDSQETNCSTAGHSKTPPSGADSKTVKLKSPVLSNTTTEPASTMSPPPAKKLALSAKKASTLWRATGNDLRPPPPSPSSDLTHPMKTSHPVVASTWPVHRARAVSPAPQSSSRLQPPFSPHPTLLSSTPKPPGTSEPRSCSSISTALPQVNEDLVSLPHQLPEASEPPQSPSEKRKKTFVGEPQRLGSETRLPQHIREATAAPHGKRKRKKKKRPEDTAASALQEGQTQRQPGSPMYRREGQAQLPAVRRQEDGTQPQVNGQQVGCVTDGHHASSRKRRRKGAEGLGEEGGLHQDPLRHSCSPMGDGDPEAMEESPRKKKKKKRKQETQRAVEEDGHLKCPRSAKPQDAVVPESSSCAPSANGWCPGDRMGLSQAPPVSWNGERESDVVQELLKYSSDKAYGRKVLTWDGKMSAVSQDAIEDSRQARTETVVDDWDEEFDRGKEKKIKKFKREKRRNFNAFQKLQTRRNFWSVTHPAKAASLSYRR
Method in brief: as §1

[3] = molecular target: T2, USP38 (UniProt Q8NB14)
T2 sequence (whole entry): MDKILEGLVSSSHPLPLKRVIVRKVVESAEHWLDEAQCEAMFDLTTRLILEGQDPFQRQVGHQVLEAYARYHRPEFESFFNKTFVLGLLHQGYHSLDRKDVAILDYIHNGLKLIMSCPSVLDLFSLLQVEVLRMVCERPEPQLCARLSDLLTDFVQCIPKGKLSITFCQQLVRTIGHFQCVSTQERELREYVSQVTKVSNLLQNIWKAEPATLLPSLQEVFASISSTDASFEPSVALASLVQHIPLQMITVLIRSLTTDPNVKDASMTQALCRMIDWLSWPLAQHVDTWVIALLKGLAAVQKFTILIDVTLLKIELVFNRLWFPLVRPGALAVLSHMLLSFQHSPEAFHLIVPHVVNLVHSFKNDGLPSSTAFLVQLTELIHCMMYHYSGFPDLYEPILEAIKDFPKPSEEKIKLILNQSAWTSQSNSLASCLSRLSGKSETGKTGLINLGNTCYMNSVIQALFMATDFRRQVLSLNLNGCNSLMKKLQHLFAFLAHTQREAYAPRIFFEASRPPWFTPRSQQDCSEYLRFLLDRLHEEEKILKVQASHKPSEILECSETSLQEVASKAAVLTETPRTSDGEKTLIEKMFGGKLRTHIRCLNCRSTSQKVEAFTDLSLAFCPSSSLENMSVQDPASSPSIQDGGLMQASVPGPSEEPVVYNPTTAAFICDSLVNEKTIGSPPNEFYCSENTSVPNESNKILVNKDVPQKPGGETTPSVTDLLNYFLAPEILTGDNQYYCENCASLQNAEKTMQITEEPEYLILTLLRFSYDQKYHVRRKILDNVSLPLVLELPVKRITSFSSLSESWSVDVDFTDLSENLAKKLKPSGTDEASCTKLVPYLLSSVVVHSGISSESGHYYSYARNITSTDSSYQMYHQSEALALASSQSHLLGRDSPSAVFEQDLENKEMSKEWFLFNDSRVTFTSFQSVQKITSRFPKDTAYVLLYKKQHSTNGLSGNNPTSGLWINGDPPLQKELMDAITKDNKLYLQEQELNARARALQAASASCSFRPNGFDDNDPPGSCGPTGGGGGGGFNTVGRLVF
Method in brief: as §1

[4] = molecular target: T3, USP39 (UniProt Q53GS9)
T3 sequence (whole entry): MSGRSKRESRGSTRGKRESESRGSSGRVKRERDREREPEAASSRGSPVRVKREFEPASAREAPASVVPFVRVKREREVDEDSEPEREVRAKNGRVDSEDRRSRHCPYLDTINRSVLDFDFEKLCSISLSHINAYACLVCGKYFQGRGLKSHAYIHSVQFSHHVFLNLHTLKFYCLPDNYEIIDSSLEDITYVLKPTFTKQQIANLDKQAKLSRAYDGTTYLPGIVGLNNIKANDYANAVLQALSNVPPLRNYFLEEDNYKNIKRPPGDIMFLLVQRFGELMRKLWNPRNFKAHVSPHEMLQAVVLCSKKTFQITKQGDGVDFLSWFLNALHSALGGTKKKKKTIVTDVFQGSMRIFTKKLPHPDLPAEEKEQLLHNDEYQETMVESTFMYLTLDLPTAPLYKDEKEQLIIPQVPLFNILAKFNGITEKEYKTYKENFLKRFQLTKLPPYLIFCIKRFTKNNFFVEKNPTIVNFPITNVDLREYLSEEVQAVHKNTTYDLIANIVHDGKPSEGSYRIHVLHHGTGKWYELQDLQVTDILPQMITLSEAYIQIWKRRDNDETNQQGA
Method in brief: as §1

[5] = molecular target: T4, USP4 (UniProt Q13107)
T4 sequence (whole entry): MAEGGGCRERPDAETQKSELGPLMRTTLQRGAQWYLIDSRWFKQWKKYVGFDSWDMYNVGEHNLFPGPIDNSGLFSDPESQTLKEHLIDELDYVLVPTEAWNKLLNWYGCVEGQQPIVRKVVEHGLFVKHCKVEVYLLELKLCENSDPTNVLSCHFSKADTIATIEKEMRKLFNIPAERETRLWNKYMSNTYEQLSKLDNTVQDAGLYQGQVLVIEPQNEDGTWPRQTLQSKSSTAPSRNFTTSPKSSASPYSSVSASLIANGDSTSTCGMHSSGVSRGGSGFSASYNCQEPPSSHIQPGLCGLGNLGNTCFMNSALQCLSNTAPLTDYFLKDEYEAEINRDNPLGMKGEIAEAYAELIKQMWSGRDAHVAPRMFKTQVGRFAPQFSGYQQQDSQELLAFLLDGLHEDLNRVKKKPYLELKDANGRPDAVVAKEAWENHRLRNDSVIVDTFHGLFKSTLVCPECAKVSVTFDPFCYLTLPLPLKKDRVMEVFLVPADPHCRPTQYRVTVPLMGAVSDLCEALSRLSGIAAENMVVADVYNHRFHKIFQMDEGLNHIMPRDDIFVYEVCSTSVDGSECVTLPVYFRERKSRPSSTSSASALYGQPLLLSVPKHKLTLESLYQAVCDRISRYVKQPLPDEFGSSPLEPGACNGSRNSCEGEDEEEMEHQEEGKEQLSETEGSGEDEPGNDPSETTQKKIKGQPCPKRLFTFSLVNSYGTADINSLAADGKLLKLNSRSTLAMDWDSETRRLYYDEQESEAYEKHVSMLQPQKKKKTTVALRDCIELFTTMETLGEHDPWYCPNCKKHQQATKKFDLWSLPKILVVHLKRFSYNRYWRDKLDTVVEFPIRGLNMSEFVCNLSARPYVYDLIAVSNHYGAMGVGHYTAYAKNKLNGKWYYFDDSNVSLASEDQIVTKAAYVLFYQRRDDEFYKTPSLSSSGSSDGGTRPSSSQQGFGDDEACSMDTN
Method in brief: as §1

Measured: log2 ratio of Biotin-Ahx-Ub-VS probe labelling

Cc1ccc(CN(C)C(=O)CCl)o1
inactive: [1] -0.0329 | [2] 0.0474 | [3] -0.0916 | [4] 0.287 | [5] 0.0471
